# In PMC9574860, “Chemical Toolkit for PARK7: Potent, Selective, and High-Throughput” (Journal of Medicinal Chemistry, 2022):
# Screen size: about 7,900 compounds; about 400 (5.1%) showed an effect of 50% or more. The entries come from a sample that favours strong results as a whole.
# Biological target: Parkinson's disease protein 7 (PARK7/DJ1) (human, UniProt Q99497)
# Assay: primary screen, percent inhibition; read as competition with a fluorescent probe by fluorescence polarization; higher = more effect of the substance
# Details: 100 µM
# Procedure, shortened: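 Fluorescence-polarization probe displacement (JYQ-107, 20 nM final, 2 h) after 2 h preincubation of PARK7 (0.2 μM final) with each fragment at 100 μM final. Read-out ex/em 480/520 nm; remaining activity derived from FP signal loss relative to reference controls.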
# Sequence of Parkinson's disease protein 7 (PARK7/DJ1) (Q99497 whole entry, looked up): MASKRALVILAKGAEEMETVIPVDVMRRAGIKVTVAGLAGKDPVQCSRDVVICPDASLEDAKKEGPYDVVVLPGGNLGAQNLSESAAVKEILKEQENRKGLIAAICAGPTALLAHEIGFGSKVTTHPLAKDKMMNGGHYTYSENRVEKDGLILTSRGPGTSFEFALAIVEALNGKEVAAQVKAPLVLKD
row,Compound,Inhibition % [%]
1,CC1(C)OB(c2ccc(Cl)cc2)OC1(C)C,4.5
2,NC(=O)Nc1ccc(S(=O)(=O)F)cc1,18.9
3,C=CC(=O)NC1CCc2cn(C(C)C)nc2C1 (stereo not drawn),11.9
4,N#Cc1nc2cc(N)ccc2s1,55.6
5,COc1cccc(NC(=O)CN(C)C(=O)CCl)c1,95.9
6,Cc1nn(-c2ccccc2)c(C)c1CNC(=O)CCl,13.2
7,CC(C)c1nc(C(C)Nc2ccc(C#N)nc2)cs1 (stereo not drawn),3.63
8,O=C(CCl)NCc1ccc2c(c1)OCO2,14
9,OC1(C2CO2)CCOCC1 (stereo not drawn),7.63
10,N#Cc1nnc2ccccc2c1N,1.29
11,CN(CC(=O)Nc1c(Cl)cccc1Cl)C(=O)CCl,7.36
12,O=S(=O)(F)c1ccc(-c2cn(Cc3cc(C4CC4)no3)nn2)cc1,3.46
13,CN(CC(=O)Nc1ncc(S(=O)(=O)F)s1)S(C)(=O)=O,9.17
14,C=CC(=O)NC(C)c1csnn1 (stereo not drawn),10
15,CC(CNc1nccnc1C#N)c1ccc(F)c(F)c1 (stereo not drawn),22.4
16,C=CC(=O)N1CCCC1C (stereo not drawn),7.71
17,C=CC(=O)NC(c1ccco1)C(C)(C)C (stereo not drawn),7.05
18,C#CC(=O)Nc1cc2ccccc2cc1C(=O)O,29.8
19,C=CC(=O)N1CCN(CC2CCOCC2)CC1,12.9
20,Cl.NCC1OB(O)c2ccccc21 (stereo not drawn),3.67
21,CC1(C)OB(c2ccc(C(F)C(F)(F)F)cc2)OC1(C)C (stereo not drawn),3.09
22,O=C(CCl)Nc1ccc(F)c(F)c1,25.9
23,CN(C(=O)CCCl)c1ccccc1,9.16
24,O=C(CCCl)Nc1cccc(F)c1,5.31
25,CC1CC1C(=O)N1CCC(CS(=O)(=O)F)CC1 (stereo not drawn),25.9
26,C=CC(=O)N1CCOCC1CC(F)F (stereo not drawn),17

row,Compound,Inhibition % [%]
1,O=C(CCl)Nc1ccccc1C(=O)Nc1ccc(F)cc1,6.28
2,CN(C(=O)CCl)C1CC1,-0.367
3,COc1ccc(CN(C(=O)CCl)C2CC2)cc1,15.6
4,COc1ccc(C(C)(C)C)cc1S(=O)(=O)n1ccnc1C,7.71
5,COc1ccccc1C(=O)Nc1cccc(S(=O)(=O)F)c1,4.59
6,CC(C)CN(C1CC1)S(=O)(=O)C=Cc1ccccc1,13.3
7,CC(c1ccc(F)cc1)N(C)C(=O)Cn1cnc(C#N)n1 (stereo not drawn),11.3
8,CN(C)CCn1c(S)nc2ccccc2c1=O,82.9
9,Cc1ccnc(NS(=O)(=O)c2ccc(S(=O)(=O)F)cc2)c1,16.1
10,Cc1csc(NC(=O)CS)n1,71.5
11,O=S(=O)(C=Cc1ccc(Cl)cc1)NCC1CCCO1 (stereo not drawn),6.48
12,CCN(CC)S(=O)(=O)c1cccc(NC(=O)CCl)c1,22.5
13,CC1CC(Sc2nccc(C(F)(F)F)n2)C(=O)O1 (stereo not drawn),3.32
14,CC(=O)NCc1ccc(S(=O)(=O)F)cc1,32.8
15,C=CC(=O)N1CC(OC)Cc2ccccc21 (stereo not drawn),13.5
16,CC(C)N(C)S(=O)(=O)c1ccc(NC(=O)CCl)cc1,83.8
17,CC(C#N)NS(=O)(=O)c1ccc(S(=O)(=O)F)cc1 (stereo not drawn),23.5
18,N#Cc1nc(-c2ccco2)oc1N1CCN(C(=O)CCl)CC1,51.4
19,C=CC(=O)N1CCCCC1c1noc(C)n1 (stereo not drawn),3.88
20,COc1cc(S(=O)(=O)n2cccn2)c(C)cc1C,5.05
21,C=CC(=O)N1CCc2nc(-c3ccccc3)sc2C1,16.7
22,CC1(C)OB(c2cc(CN3CCCC3)ccc2F)OC1(C)C,3.85
23,N#Cc1ccccc1OS(=O)(=O)c1nccs1,25.6
24,C=CC(=O)Nc1nc2c(s1)COCC2,6.4
25,O=C(c1ccc(S)nc1)N1CCCC1,40.7
26,CCn1nc(C)c(C(=O)CCl)n1,13.1

row,Compound,Inhibition % [%]
1,C=CC(=O)N1CCC(C)C(OC)C1 (stereo not drawn),7.85
2,C=CC(=O)N(CC)C1CCOC(C)(C)C1 (stereo not drawn),8.38
3,O=C(Nc1ccccc1)NN(C(=O)CCl)c1ccccc1,93.5
4,Cc1cnc(S(=O)(=O)F)nc1,33.7
5,COc1ccc2cc(CN(C)C(=O)CCl)ccc2c1,8
6,O=C(CCCl)Nc1ccccc1,3.48
7,C=CC(=O)N1CCC(c2nc(C(F)(F)F)c[nH]2)CC1,0.0839
8,O=C(CN1CCSC1=O)Nc1ccc2[nH]ncc2c1,60.9
9,O=S(=O)(F)CCSc1nc2ccccc2o1,70.3
10,CCN(C(=O)CCl)C1CC1,5.24
11,COc1ccccc1COCC1CO1 (stereo not drawn),4.72
12,C=CC(=O)NCC1CCC=CO1 (stereo not drawn),6.04
13,O=C1OCCC1Sc1ncnc2ccccc12 (stereo not drawn),54.5
14,CC(C)C1NC(=O)C12CCCCCC2 (stereo not drawn),9.56
15,N#Cc1ccnc(Cl)n1,3.95
16,CCc1cccc(NC(=O)CCl)c1,14.1
17,C=CC(=O)N1CCC(C(=O)NCC(F)(F)F)C1 (stereo not drawn),4.08
18,O=C(O)c1nccnc1S,83.1
19,O=C1CC(C(F)(F)F)N(C(=O)CCl)c2ccccc2N1 (stereo not drawn),53
20,O=C(O)CCNS(=O)(=O)C=Cc1ccccc1,6.07
21,NC(=O)c1ccc(OCCCl)cc1,-3.9
22,Cl.O=C(CCl)Nc1ccccn1,14.1
23,O=C(N1CCC1c1ccccc1)n1ccnc1 (stereo not drawn),11.7
24,Cc1cc(F)ccc1OS(=O)(=O)c1cnn(C)c1,9.05
25,CCOc1cc(C)ccc1S(=O)(=O)n1cccn1,0.108
26,CC(C)C(=O)Nc1ccc(CNC(=O)n2ccnc2)cc1,0.0136

row,Compound,Inhibition % [%]
1,C=CC(=O)Nc1ccc2c(c1)OCCCO2,3.17
2,O=S(=O)(C=Cc1ccccc1)NCc1cccnc1,15.5
3,O=C(c1cccs1)N1CCCC(CS(=O)(=O)F)C1 (stereo not drawn),90.1
4,COc1ccc(C2=NC(=Cc3csc(C)n3)C(=O)O2)cc1,14.1
5,C=CC(=O)NCCCc1cnn(C)n1,5.99
6,CC(C)c1ccc(C(C)NC(=O)CCl)cc1 (stereo not drawn),6.77
7,O=C(CCCl)Nc1ccccc1F,6.72
8,C=CC(=O)N1CCC(S(=O)(=O)NC(C)C)C1 (stereo not drawn),7.14
9,ClCCCc1nc2ccccc2o1,16.4
10,CNC(=O)Oc1noc(C)c1C,84.8
11,Cc1nc(C=CC(=O)N2CCC(C)(C(=O)O)C2)cs1 (stereo not drawn),5.72
12,CC1(C)OB(c2cccc(-n3ccnn3)c2)OC1(C)C,6.79
13,Cn1c(SC2CCOC2=O)nc2ccccc21 (stereo not drawn),12
14,O=C(CCl)Nc1nc(-c2ccco2)cs1,21.8
15,Cc1c(NC(=O)CCl)cccc1[N+](=O)[O-],8.38
16,CS(=O)(=O)n1cc(N)cn1,10.7
17,Cc1cccc(C)c1N1C(=O)CN=C1S,1.33
18,CCN(Cc1ccc(C#N)cc1F)C(=O)CCl,16.8
19,O=C(CCl)NCC(=O)c1cccs1,15.1
20,CCN1CCN(c2oc(-c3ccco3)nc2C#N)CC1,9.73
21,O=C(CCl)N1CCN(c2ccccc2[N+](=O)[O-])CC1,80.7
22,C=CC(=O)Nc1nc2cnccn2n1,23
23,C=CC(=O)Nc1cccc(C(F)F)c1,6.09
24,C=CC(=O)N1C2CCC1CC(CC(F)F)C2 (stereo not drawn),6.6
25,O=c1[nH]c(-c2ccc(S(=O)(=O)F)cc2)nc2ccccc12,13
26,N#Cc1cccnc1S,11.9

row,Compound,Inhibition % [%]
1,Cl.Cl.NC1CCN(C2CCOC2=O)CC1 (stereo not drawn),5.74
2,CC(c1ccc(Cl)cc1)N(C)C(=O)CCl (stereo not drawn),98
3,COC(=O)c1ccccc1N(C)C(=O)CCl,6.59
4,O=C(CCl)NCCc1ccsc1,27.9
5,O=C(CCCl)Nc1ccc(Cl)cc1,9.16
6,C=CC(=O)NCC1CCN(c2ccncc2)CC1,15.3
7,C=CC(=O)NCC1CCC2(CCCC2)O1 (stereo not drawn),4.84
8,O=C(CCl)Nc1ccc(N=Nc2ccccc2)cc1,5.15
9,C=CC(=O)NC1CCN(C2CCOC2)CC1 (stereo not drawn),22
10,CC(c1ccccc1)N(C)C(=O)CCl (stereo not drawn),98.5
11,O=C(O)C(S)c1ccccc1 (stereo not drawn),89.9
12,O=S1(=O)C=CC(c2ccccc2)C1 (stereo not drawn),12.1
13,C=CC(=O)N1CC23CCCCC2(COC3)C1 (stereo not drawn),8.4
14,C=CC(=O)N1CCC(c2cc3ccccc3[nH]2)C1 (stereo not drawn),13.2
15,Nc1ncnc2c1ncn2CCCCl,2.3
16,CCN(Cc1ccc(Br)s1)C(=O)CCl,12.9
17,O=C(O)c1csc(NS(=O)(=O)C=Cc2ccccc2)c1,62.5
18,CCCn1c(C)nnc1CN(C#N)c1cc(C)ccc1F,20.1
19,NC(=O)Cc1ccc(C(=O)CCl)s1,97.4
20,CC1=NOC(=O)C1CC(=O)O (stereo not drawn),99
21,CC(C)CC(=O)NNS(=O)(=O)c1cccc(S(=O)(=O)F)c1,98.2
22,Sc1ccc(Cl)nn1,53.5
